Screening data deposited in PubChem BioAssay by National Center for Advancing Translational Sciences (NCATS).
This is one part of a sample in which hits are shown more often than they occur.
JMJD2E inh – inhibitors of human JMJD2E histone demethylase. B2RXH2. JMJD2E catalytic domain, FDH-coupled NADH fluorescence (FDH is formaldehyde dehydrogenase). Potency, µM (doses to about 57.1 µM), without a hit: top-dose activity change, negative = inhibition, actives largely listed as inhibitors. actives 1.6% (n = 230,000). AID 2147; active = well fitted inhibition curve with a large enough effect, not every such curve was filed as active; inconclusive = small, poorly fitted or top-dose-only effect, or another doubt; inactive = no such curve, though single readings can be large or run the other way;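 note: 0% = wells with enzyme and -100% = buffer wells without enzyme; nearly all actives have a fitted effect of over 50% in size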
RECQ1 helicase – inhibitors of human RECQ1 DNA helicase; P46063; RECQ1 DNA unwinding, red fluorescence kinetic read; Potency, µM (highest dose often 57.3 µM), for inactives: top-dose activity, negative = inhibition, usual class: inhibitors; actives 0.54% (n = 240,000); AID 2549;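 note: plate controls were vehicle for no effect and no enzyme for full effect; nearly all actives have a fitted effect of over 30% in size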
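RECQ1T1 50 nM; forked duplex (20 bp + 30-nt ss tails) 200 nM, ATP 2 mM final; pH 8.0, 2 mM MgCl2, 2.5 ug/ml poly(dI-dC); 15 min compound preincubation; discontinuous kinetic read over 2 h at RT.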
BLM inh – blocks DNA unwinding by human BLM helicase; P54132; recombinant BLM DNA unwinding, fluorescence dequenching; Potency, µM (doses to about 56.1 µM), for the others: at the top dose activity change, negative = inhibition, usual class: inhibitors; actives 0.2% (n = 350,000);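 note: plate controls were vehicle for no effect and no enzyme for full effect; nearly all actives have a fitted effect of over 35% in size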
Target sequence (P54132 whole entry, looked up): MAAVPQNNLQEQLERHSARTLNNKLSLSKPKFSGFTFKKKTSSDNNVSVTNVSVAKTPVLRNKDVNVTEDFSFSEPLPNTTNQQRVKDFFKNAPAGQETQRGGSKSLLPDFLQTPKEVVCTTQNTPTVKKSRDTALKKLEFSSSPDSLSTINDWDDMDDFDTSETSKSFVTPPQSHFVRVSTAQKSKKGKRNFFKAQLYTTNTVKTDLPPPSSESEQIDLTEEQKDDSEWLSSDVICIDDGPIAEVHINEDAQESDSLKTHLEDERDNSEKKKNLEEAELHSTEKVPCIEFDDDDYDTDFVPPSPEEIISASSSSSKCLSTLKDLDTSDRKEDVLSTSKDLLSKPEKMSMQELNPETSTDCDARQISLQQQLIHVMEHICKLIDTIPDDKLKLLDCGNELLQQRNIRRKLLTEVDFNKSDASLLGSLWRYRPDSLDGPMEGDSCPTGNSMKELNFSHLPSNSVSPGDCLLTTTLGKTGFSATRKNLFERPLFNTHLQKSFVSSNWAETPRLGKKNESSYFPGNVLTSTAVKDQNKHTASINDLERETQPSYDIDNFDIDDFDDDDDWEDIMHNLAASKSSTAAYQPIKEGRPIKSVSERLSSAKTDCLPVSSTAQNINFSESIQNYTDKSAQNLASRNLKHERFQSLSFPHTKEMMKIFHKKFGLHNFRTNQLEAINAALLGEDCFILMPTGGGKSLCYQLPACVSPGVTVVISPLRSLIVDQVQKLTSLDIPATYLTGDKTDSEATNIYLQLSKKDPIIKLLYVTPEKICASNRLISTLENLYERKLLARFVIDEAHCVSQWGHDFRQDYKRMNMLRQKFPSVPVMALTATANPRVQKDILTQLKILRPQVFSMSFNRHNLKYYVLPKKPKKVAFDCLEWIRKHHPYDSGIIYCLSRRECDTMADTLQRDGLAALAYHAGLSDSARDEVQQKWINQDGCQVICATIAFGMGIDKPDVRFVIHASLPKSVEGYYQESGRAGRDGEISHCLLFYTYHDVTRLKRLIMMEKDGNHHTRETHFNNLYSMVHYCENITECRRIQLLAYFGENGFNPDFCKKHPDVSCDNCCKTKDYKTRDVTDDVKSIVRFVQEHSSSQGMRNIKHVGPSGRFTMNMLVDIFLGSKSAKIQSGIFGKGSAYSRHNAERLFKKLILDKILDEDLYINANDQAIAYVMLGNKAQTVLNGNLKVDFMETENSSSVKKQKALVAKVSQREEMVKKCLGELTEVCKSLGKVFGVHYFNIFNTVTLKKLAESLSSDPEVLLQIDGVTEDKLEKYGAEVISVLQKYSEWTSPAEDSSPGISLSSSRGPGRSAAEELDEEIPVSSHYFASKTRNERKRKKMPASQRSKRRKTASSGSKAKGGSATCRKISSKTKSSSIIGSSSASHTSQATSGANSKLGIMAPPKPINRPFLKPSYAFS
PKM2 act – increases activity of human pyruvate kinase M2. actives 0.34% (n = 260,000). AID 1631. P14618. Potency, µM (series often up to 57.5 µM), inactives show top-dose activation, hits mostly activators. purified PKM2, Kinase-Glo ATP luminescence, activation; response scale: 0% is enzyme alone, no compound; note: nearly all actives have a fitted effect of over 55% in size
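hPK-M2, >95% pure; 0.1 mM ADP / 0.5 mM PEP final; imidazole pH7.2 buffer w/ 7 mM MgCl2, 50 mM KCl; 1 h RT; Kinase-Glo lum. Intermediate enzyme activity for dual inhibitor/activator qHTS.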
APEX1 inh – inhibitors of human APE1 endonuclease; P27695; recombinant APE1, TAMRA/BHQ-2 abasic DNA cleavage fluorescence; Potency, µM (top dose mostly 65.8 µM), for inactives: top-dose activity change, negative = inhibition, hits mostly inhibitors; actives 0.35% (n = 350,000); AID 2517;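 note: plate controls were vehicle for no effect and reference inhibitor for full effect; nearly all actives have a fitted effect of over 55% in size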
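Readout is kinetic fluorescence (ex 525, em 598 nm) from cleavage of 50 nM TAMRA/BHQ-2 THF abasic duplex by 0.75 nM APE1, compound added 15 min beforehand at RT.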
The depositor's hits bear a star; i = inactive; ? = inconclusive; nt = not tested or not shown; [ ] = dose if it differs, or a comment. Unless noted, calls come from the whole dose curve; as a rule, active = well fitted curve in the direction sought with a large enough effect; inconclusive = small, poorly fitted or top-dose-only effect, or another doubt; inactive = no such curve, though single readings can be large; an effect the other way counts as inactive or inconclusive. Unless noted, % is set by controls: 0 for no effect and ±100 for the full control effect; potency is the fitted concentration of half-maximal effect.

SMILES | JMJD2E inh | RECQ1 helicase | BLM inh | PKM2 act | APEX1 inh
Cc1ccc(-c2c(C3C4C=CCCC4(C)C(=O)N3Cc3ccccc3)ccc3ccccc23)cc1 (stereo not drawn) | nt | i | -13% | nt | -3%
Cc1cc2c(cc1S(=O)(=O)Nc1cccc(Cl)c1C)n(C)c(=O)c(=O)n2C | nt | nt | 1% | nt | nt
Cc1cc2c(cc1S(=O)(=O)Nc1cccc(C)c1C)n(C)c(=O)c(=O)n2C | nt | nt | 1% | 0.5µM* | 9%
NC(=O)c1sc2nc3c(c(-c4ccco4)c2c1N)CCCC3 | 0% | 8% | -7% | 2% | -5%
CCOC(=O)c1cccc(NC(=O)CCC(=O)N2CC(C)Oc3ccc(C)cc32)c1 (stereo not drawn) | nt | nt | 3% | nt | nt
COc1ccccc1C(=O)NC(=O)CSc1nnc2ccccn12 | nt | nt | nt | nt | 18%
O=C(CSc1ncc(-c2ccccc2)[nH]1)Nc1cccc(Br)c1 | nt | nt | -12% | nt | nt
Cc1ccc2c3c(cccc13)-c1ccccc1C2=O | ? | -9% | 1% | 1% | -9%
CCOc1ccc(CC2NCCc3cc(OCC)c(OCC)cc32)cc1OCC (stereo not drawn) | 35µM* | i | -8% | -2% | 4%
O=C(O)CNC(=O)c1ccc(CO)o1 | nt | -14% | nt | nt | 11%
O=C(O)C1Cc2[nH]cnc2C(c2ccccc2O)N1 (stereo not drawn) | 32µM* | -2% | 4% | 1% | 3%
O=[N+]([O-])c1cc(CN2CCCC2)c2cccnc2c1O | 20µM* | ? | ? | 1% | 3.5µM*
CCOc1ccc(NC(c2ccccn2)c2oc(CO)cc(=O)c2O)cc1 (stereo not drawn) | 22µM* | -4% | -5% | ? | -4%
COc1cc(/C=C2\SC(=O)N(c3ccc(Cl)cc3)C2=O)cc([N+](=O)[O-])c1O | -16% | i | -23% | 19% | ?
OCc1ccc(O)c2ncccc12 | 16µM* | -10% | -8% | 2% | 2%
O=C(CN1C(=O)c2ccccc2S1(=O)=O)c1ccc(O)c(O)c1 | 14µM* | 2% | -1% | -5% | 8%
C[C@@H](NC(=O)/C(C#N)=C/c1ccc(O)c(O)c1)c1ccccc1 | 22µM* | -18% | -14% | nt | ?
O=C(c1ccc(S(=O)(=O)c2cccc(Cl)c2)c([N+](=O)[O-])c1)N1CCN(Cc2ccccc2)CC1 | -4% | -17% | -14% | 3.2µM* | -7%
Cn1c(=O)c2[nH]c(-c3ccccc3)c(O)c2n(C)c1=O | -16% | -4% | 1% | 1.4µM* | 2%
O=C(/C=C/c1ccc2c(c1)OCO2)c1ccc[nH]1 | -30% | 0% | 0% | -12% | 0%
O=C(COc1ccccc1[N+](=O)[O-])N/N=C/C=C/c1ccco1 | -7% | -22% | ? | ? | 0%
COc1ccccc1Nc1nc(-c2c(C)[nH]c3ccccc23)cs1 | 28µM* | -12% | -1% | -2% | 9%
COc1cccc(/C=N\NC(=O)C2C(=O)NCC2c2ccccc2)c1O (stereo not drawn) | 28µM* | -5% | -1% | 0% | 13%
CCCCC(=O)NC(c1ccccc1OC)c1ccc2cccnc2c1O (stereo not drawn) | ? | -15% | -3% | 5% | 3%
O=c1[nH][nH]c(C(F)(F)F)c1C=Nc1ccccc1 | -2% | -10% | -5% | -4% | 15%
SMILES | JMJD2E inh | RECQ1 helicase | BLM inh | PKM2 act | APEX1 inh
Oc1ccc(/C=N/Nc2nccnc2Cl)c(O)c1 | ? | -2% | -9% | -47% | -1%
Cc1ccc(C(NC(=O)C(C)C)c2cc([N+](=O)[O-])c3cccnc3c2O)cc1 (stereo not drawn) | 20µM* | ? | -18% | 19% | ?
COC/C=C/C1=CC2=CC(=O)C(C)(OC(=O)c3cnc4ccccc4n3)C(=O)C2=CN1CCOC (stereo not drawn) | -2%[11.4 µM] | i[11.5 µM] | -9%[12.4 µM] | 1%[11.5 µM] | -1%[12.4 µM]
Cn1c(SCC(=O)N/N=C/c2cc([N+](=O)[O-])ccc2O)nnc1-c1ccccc1 | 10µM* | 2% | 1% | -6% | 4%
CN1CCN(C(=O)c2cc(COc3c(F)cccc3F)on2)CC1c1ccccc1 (stereo not drawn) | ? | i | -28% | 18µM* | 8%
CCOC(=O)/C=C(\C)Sc1cc(O)c2ccccc2c1O | 3.5µM* | -21% | ? | ? | ?
COc1ccc(-c2nc(NC(=O)c3[nH]c(C)c(C(C)=O)c3C)sc2C)cc1 | ? | -15% | -14% | 7.9µM* | 6%
